Measurements taken from ChEMBL document CHEMBL4513146, “CO-ADD screening of Karazin Kharkiv National University (Ukraine) compounds”.
Measured potencies and affinities stand elsewhere.

What was measured:
Staphylococcus aureus = conditions: Concentration 32 ug.mL-1;; ASSAY_TEST Inhibition of Bacterial Growth; detection method Absorption (OD600); MEDIA CAMHB; plate type 384well; NBS; CORNING #3640; time 18 hr
Escherichia coli = conditions: Concentration 32 ug.mL-1;; ASSAY_TEST Inhibition of Bacterial Growth; detection method Absorption (OD600); MEDIA CAMHB; plate type 384well; NBS; CORNING #3640; time 18 hr

SMILES	Inhibition (Staphylococcus aureus) [%]	Inhibition (Escherichia coli) [%]
CCOc1ccc(NC(=O)CSc2nnc3c(=O)n(-c4ccc(OCC)cc4)ccn23)cc1	16.17	-1.04
Cc1ccc(NC(=O)Cn2nc3c(Oc4ccccc4)nccn3c2=O)c(Cl)c1	0.38	-2.7
Cc1ccc(Nc2cc(C)n3c(=O)n(Cc4cc(=O)n5ccccc5n4)nc3n2)cc1F	9.94	-6.14
CCc1ccccc1Sc1nccn2c(=O)n(CC(=O)N3CCN(c4ccccc4F)CC3)nc12	-3.66	-8.54
O=C(CSc1nnc2c(=O)n(-c3ccc(Br)cc3)ccn12)Nc1cccc(F)c1	9.13	-1.52
Cc1cccc(Sc2nc3ccccc3n3c(=O)n(CC(=O)Nc4c(C)cc(C)cc4C)nc23)c1	8.94	-2.19
COc1ccc(NC(=O)Cn2nc3c(Sc4cccc(F)c4)nccn3c2=O)cc1Cl	6.9	-7.48
CCc1ccc(N(Cc2ccc(Cl)cc2)S(=O)(=O)c2cccn3c(C)nnc23)cc1	0.63	-8.46
CCOc1ccc(C(=O)CSc2nnc3c(=O)n(-c4ccc(Br)cc4)ccn23)cc1	15.75	-1.32
COCCCNC(=O)CSc1nnc2c(=O)n(Cc3ccccc3)ccn12	7.01	-1.7
CC(C)CCn1c(=O)c2ccc(C(=O)NC3CCCC3)cc2n2c(=O)n(CC#N)nc12	11.46	0.05
CCc1nnc2ccc(S(=O)(=O)N(Cc3cccc(OC)c3)c3cccc(F)c3)cn12	-0.28	-5.95
CCOC(=O)c1ccc(NC(=O)Cn2nc3ccc(Sc4cccc(F)c4)nn3c2=O)cc1	9.91	-1.47
COC(=O)c1ccccc1NC(=O)Cn1nc2c(Oc3ccccc3)nccn2c1=O	8.3	-3.16
O=C(Cn1nc2ccc(C(=O)NCc3ccccc3)cn2c1=O)Nc1ccc(Br)cc1	3.47	-7.68
O=C(Cn1nc2c3cc(-c4ccc(F)cc4)nn3ccn2c1=O)Nc1ccc(Br)cc1	-9.12	-9.31

SMILES	Inhibition (Staphylococcus aureus) [%]	Inhibition (Escherichia coli) [%]
Cc1ccc(Oc2nccn3c(=O)n(CC(=O)N4CCN(c5ccccc5F)CC4)nc23)cc1	10.22	-0.59
CCCCN(CC)c1ccc2nnc(CCc3nc(-c4ccc(Br)cc4)no3)n2n1	6.29	-0.23
O=C(Cn1nc2c(=O)n(-c3ccc(Br)cc3)ccn2c1=O)Nc1ccc(F)cc1F	3.27	-0.82
COc1cc(NC(=O)Cn2nc3c(N4CCCC(C)C4)nccn3c2=O)cc(OC)c1 (centres undefined)	-12.69	-14.56
COc1ccc2[nH]cc(C(=O)CSc3nnc4c(=O)n(-c5ccc(C)c(C)c5)ccn34)c2c1	17.24	-2.44
O=C(Cn1nc2c3c4c(sc3ncn2c1=O)CCCC4)NCc1ccccc1Cl	-19.92	0.09
CCc1nnc2c(S(=O)(=O)N(Cc3ccccc3C)c3ccc(Cl)cc3)cccn12	-22.93	-4.88
COc1cccc(Sc2nc3ccccc3n3c(=O)n(CC(=O)Nc4c(C)cc(C)cc4C)nc23)c1	1.84	-6.13
COc1cccc(-n2ccn3c(SCC(=O)Nc4ccc(Cl)cc4)nnc3c2=O)c1	16.43	-13.45
Cc1ccc(-c2cc3c4nn(CC(=O)Nc5ccccc5F)c(=O)n4ccn3n2)cc1C	-4	-9.57
COc1cccc(-n2ccn3c(SCC(=O)c4ccc(C)cc4)nnc3c2=O)c1	8.57	-9.45
Cc1ccc(Sc2nccn3c(=O)n(CC(=O)Nc4cccc(Cl)c4)nc23)c(C)c1	9.86	-3.61
O=C(Cn1nc2c(Oc3ccccc3)nccn2c1=O)Nc1ccccc1C(F)(F)F	2.85	-0.6
Cc1nnc2ccc(S(=O)(=O)N(Cc3ccc(Cl)cc3)c3cccc(F)c3)cn12	2.65	-4.46
CC(C)CCn1c(=O)c2ccccc2n2c(=O)n(CC#N)nc12	16.96	1.73
Cc1ccc(-c2cc3c4nn(CC(=O)Nc5ccccc5Br)c(=O)n4ccn3n2)cc1C	9.34	-2.39
